# Bioassay records: PubChem BioAssay, several laboratories
# FadD28 binding = inhibitors of FadD28 bisubstrate probe binding, primary screen, biochemical, fluorescence polarization, single point; Mycobacterium tuberculosis FadD28 fatty-acid-AMP ligase; inhibition, % at 12.5 µM; hit rate 0.22% among 360,000; AID 588549, 2011; in the data active means inhibition above about 8.5%, passing the limit was not always enough; inconclusive means no clear call, values can overlap the other calls
# UGM FP inh = M. tuberculosis UGM enzyme inhibitors, primary screen, biochemical, fluorescence polarization, single point | purified UGM, fluorescence polarization probe displacement | hit rate 0.06% among 320,000 | inhibition, % at 10 µM | AID 504406, 2011; in the data active means inhibition above about 10%, passing the limit was not always enough; inconclusive means no clear call, values can overlap the other calls
# Target sequence (P9WIQ1 whole entry, looked up): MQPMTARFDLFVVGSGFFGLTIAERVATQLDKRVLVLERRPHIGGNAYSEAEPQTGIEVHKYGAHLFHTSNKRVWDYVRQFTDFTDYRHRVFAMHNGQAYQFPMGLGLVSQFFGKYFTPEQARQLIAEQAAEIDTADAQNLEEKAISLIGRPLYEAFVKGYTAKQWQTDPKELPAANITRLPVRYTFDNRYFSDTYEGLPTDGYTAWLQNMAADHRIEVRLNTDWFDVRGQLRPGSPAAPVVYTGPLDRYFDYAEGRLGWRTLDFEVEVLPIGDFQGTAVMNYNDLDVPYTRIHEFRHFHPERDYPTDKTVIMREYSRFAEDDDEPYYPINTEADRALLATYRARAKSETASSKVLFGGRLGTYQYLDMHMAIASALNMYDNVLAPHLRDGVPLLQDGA
# Rv3671c protease = Rv3671c serine protease inhibitors, primary screen, biochemical, fluorescence polarization, M. tuberculosis H37Rv; P9WHR9; inhibition, % at 5.96 µM; hit rate 0.048% among 320,000; in the data active means inhibition above about 38%;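 further: extracellular domain of Rv3671c used as enzyme; 0% = enzyme with DMSO and 100% = no enzyme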
# TcdB inh = TcdB glycohydrolase inhibitors, primary screen, biochemical, single point, plate reader; Toxin B (Clostridioides difficile), P18177; TcdB glycohydrolase enzymatic assay; inhibition, % at 9.99 µM; hit rate 0.24% among 350,000; AID 652162, 2013; in the data active means inhibition above about 10%
# RecA splice inh = Mtb RecA intein splicing inhibitors, primary screen, biochemical, fluorescence, HTS. hit rate 0.75% among 290,000. inhibition, % (test concentration not listed). Protein RecA (Mycobacterium tuberculosis (strain ATCC 25618 / H37Rv)), P9WHJ3. cell-free RecA intein splicing; in the data active means inhibition above about 30%; inconclusive means no clear call, values can overlap the other calls;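 further: 0% = vehicle wells and 100% = reference inhibitor control wells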
# Mtb BioA inh = M. tuberculosis BioA enzyme inhibitors, primary screen, biochemical, plate reader, single point, HTS. 7,8-diaminopelargonic acid synthase BioA (Mycobacterium tuberculosis). purified M. tuberculosis BioA enzyme. inhibition, % at 9.99 µM. hit rate 0.096% among 360,000. AID 602481, 2012; in the data active means inhibition above about 40%; inconclusive means no clear call, values can overlap the other calls
# GFP chromo cs = counter-screen: blocks GFP chromophore formation, dose response, counter-screen, biochemical, fluorescence, homogeneous | AID 434968, 2010 | cell-free GFP chromophore formation | EC50, µM | hit rate 83% among 2,100 | shares compounds with RecA splice inh; call rule not given here
# Active calls of the source: *; ? = inconclusive; . = no result shown. The list is not random: actives were taken first. Their share in the collection is about 0.9%.
SMILES,FadD28 binding,UGM FP inh,Rv3671c protease,TcdB inh,RecA splice inh,Mtb BioA inh,GFP chromo cs
O=C(O)c1ccc(NC2=C(n3nnc4ccccc43)C(=O)c3ccccc3C2=O)cc1,-1,2,-108,2,88*,.,5.6*
Cc1ccc2[nH]c3c(c2c1)CN(C(=O)CN1CCSCC1)CC3,.,.,.,.,61*,-2,0.19*
CC(C)(C)c1[nH]nc2c1C(Cc1ccccc1)C(C#N)=C(N)O2 (stereo not given),-2,3,2,.,54*,2,20*
Cc1cc(C)c2c(c1)-c1c(ssc1=S)C(C)(C)N2C(=O)CSc1nncn1C,-2,1,4,.,46*,1,9.8*
CCn1c(C)cc(/C=C2/NC(=O)N(CC(=O)Nc3cccc(C)c3)C2=O)c1C,0,2,9,.,-7,-1,.
C[C@H](O)C#Cc1cnc2c(c1)C(=O)N([C@H](C)CO)C[C@@H](C)[C@@H](CN(C)Cc1ccccn1)O2,.,.,.,-1,.,0,.
C[C@@H]1CN([C@@H](C)CO)S(=O)(=O)c2ccc(-c3ccccc3F)cc2O[C@H]1CN(C)C,.,.,.,0,.,2,.
CCOc1cc(/C=C2\SC(=O)N(CC(=O)Nc3ccccc3F)C2=O)cc([N+](=O)[O-])c1O,?,-2,7,-1,1,.,.
Cc1nn(Cc2ccccc2)c(C)c1NC(=O)Cn1nc([N+](=O)[O-])c(Cl)c1C,-4,-2,4,.,.,0,.
O=C1C(Cl)=C(N2CCC(C(=O)O)CC2)C(=O)c2ccccc21,2,-1,-100,.,50*,.,13*
N=C1CCC(=N)c2c1c(O)c1ccccc1c2O,14*,2,-17,.,91*,.,28*
C/C(=N\NC(=O)CC#N)c1cc2ccccc2oc1=O,-1,-4,-8,.,86*,.,13*
Cc1cccc(-c2ccc([C@H]3[C@H](CO)N4C(=O)CN(C(=O)c5cccnc5)C[C@@H]34)cc2)c1,.,.,.,1,.,.,.
C[C@@H]1CCCCO[C@@H](CN(C)Cc2ccc(C(=O)O)cc2)[C@H](C)CN([C@H](C)CO)C(=O)c2cc(NC(=O)CCC(F)(F)F)ccc2O1,.,.,.,0,.,-1,.
Cc1ccc(C(=O)c2coc3cc([N+](=O)[O-])c(O)c([N+](=O)[O-])c23)cc1,0,3,-2,-2,34*,.,37*
NS(=O)(=O)c1ccc(Sc2nc3ccccc3s2)c([N+](=O)[O-])c1,-1,0,5,0,24,-1,.
Cc1ccc(N(NC(=O)C(O)(c2ccccc2)c2ccccc2)C(=O)CCl)cc1,-1,2,-7,.,66*,.,7.3*
CCCCCCN(C(=O)CCl)c1ccccc1,-3,1,2,1,54*,-1,19*
O=C(O)COc1ccc(/C=C2/SC(=S)N(Cc3ccccc3)C2=O)cc1,0,-5,-19,0,53*,5,36*
CCCNC(=O)N(C)C[C@@H]1Oc2cc(-c3ccccc3F)ccc2S(=O)(=O)N([C@@H](C)CO)C[C@H]1C,.,.,.,3,.,0,.
COc1ccc2c3c([nH]c2c1)[C@H](CO)N(Cc1ccccc1)CC31CCN(S(C)(=O)=O)CC1,.,.,.,-3,.,.,.
N/C(=N\OC(=O)c1cccc(C(F)(F)F)c1)c1cnccn1,-1,-1,2,1,0,-1,.
COCc1cn(CC[C@@H]2CC[C@H](NC(=O)Cc3cccnc3)[C@H](CO)O2)nn1,.,.,.,-2,.,2,.
CCC1CCCCN1S(=O)(=O)c1ccc(NC(=O)c2nc(S(C)(=O)=O)ncc2Cl)cc1 (stereo not given),1,3,-97,0,97*,0,1.3*
Cc1ccc(S(=O)(=O)N2CCN(C(=O)c3ccccc3Cc3ccccc3)CC2)c(C)c1,-3,0,2,1,30*,-1,>38
COC(=O)c1sc(N)c(C(=O)OC)c1Cn1ncc(Cl)c(Cl)c1=O,-2,-3,1,1,31*,.,1.6*
O=C(CCl)Nc1cc(-c2ccccc2)nn1-c1ccccc1,0,0,1,.,62*,.,40*
Cc1ccccc1NC(=O)C(=Cc1ccc(C(=O)O)cc1)C(=O)Nc1ccccc1C,3,.,.,-1,68*,.,16*
